Experimental findings from PubChem BioAssay (EPA / NIEHS) are described below.

Inconclusive results are not listed. The source holds several records for some structures; these can differ, active in one and inactive in another. Calls of active or inactive are those of the source. How the source made its calls, unless noted: active means hit-call score of the fitted dose curve at least 0.9, where 1 is the maximum; inconclusive means response in the unintended direction; inactive means score below 0.9.

Experiment [1] has as its target Oxysterols receptor LXR-beta (Homo sapiens) (UniProt P55055). The experiment is described as follows: ATG_LXRb_TRANS: Attagene TRANS-FACTORIAL HepG2 Assay for human Liver X Receptor beta (LXRb) (AID 2282981). The note with it: HepG2 Attagene TRANS GAL4-LXRb reporter, mRNA. The procedure, abridged:
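HepG2 cells transiently transfected with GAL4-UAS reporter units for chimeric NR-Gal4 proteins, dosed for 24 h. Reporter transcripts measured by RT-PCR and capillary electrophoresis; gain-of-signal fitting relative to DMSO.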

Experiment [2] deals with Hepatocyte nuclear factor 4-alpha (Homo sapiens) (UniProt P41235). The experiment is described as follows: ATG_HNF4a_TRANS: Attagene TRANS-FACTORIAL HepG2 Assay for human Hepatocyte Nuclear Factor 4 alpha (HNF4a) (AID 2282982). The note with it: HepG2 HNF4a transactivation reporter, mRNA readout. The procedure, abridged:
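HepG2 cells transiently transfected with HNF4a-Gal4 chimera and GAL4-UAS reporter units, dosed for 24 h. Reporter mRNA measured by RT-PCR, fluorescent primer extension and capillary electrophoresis; gain-of-signal fitted relative to DMSO.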

Experiment [3] can be described thus: ATG_M_06_TRANS: Attagene TRANS-FACTORIAL HepG2 Assay for M06 Transcription Factor (Internal Marker) (AID 2282983).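 Further: reporter transcript level by RT-PCR then capillary electrophoresis fluorescence.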 The note with it: HepG2 Attagene TRANS M06 internal marker reporter. The gist of the method:
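Cells: HepG2, transient multi-reporter transfection. Exposure: 24 h. Detection: RT-PCR, 6-FAM labelling, HpaI digestion (2 h, 37 °C), capillary electrophoresis. Baseline: DMSO.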

Experiment [4] can be described thus: ATG_M_32_TRANS: Attagene TRANS-FACTORIAL HepG2 Assay for M32 Transcription Factor (Internal Marker) (AID 2282984).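 On outcome: transcript level of a background control reporter unit measured by RT-PCR and capillary electrophoresis.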 The note with it: HepG2 Attagene TRANS M32 internal marker reporter. The gist of the method:
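HepG2 cells transiently transfected with GAL4-UAS reporter units, dosed for 24 hours. Reporter mRNA quantified by RT-PCR, 6-FAM labelling, HpaI digestion and capillary electrophoresis; internal-marker signal fitted upward relative to DMSO.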

Experiment [5] addresses Nuclear receptor subfamily 4 group A member 2 (Homo sapiens) (UniProt P43354). The experiment is described as follows: ATG_NURR1_TRANS: Attagene TRANS-FACTORIAL HepG2 Assay for human Nuclear Receptor Related Protein 1 (NURR1) (AID 2282985). The note with it: HepG2 Attagene TRANS reporter, mRNA readout. The gist of the method:
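HepG2 cells transiently transfected with NURR1-Gal4 chimera and GAL4-UAS reporter units; after 24 hr compound exposure, reporter mRNA quantified by RT-PCR and capillary electrophoresis; gain of signal fitted against DMSO.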

Experiment [6] has as its target Transcriptional activator Myb (Homo sapiens) (UniProt P10242). Briefly: ATG_Myb_CIS: Attagene CIS-FACTORIAL HepG2 Assay for human Myeloblastosis (Myb) Proto-Oncogene Transcription Factor (AID 2282986; active means hit-call score of the fitted dose curve at least 0.9, where 1 is the maximum; inactive means score below 0.9). The note with it: HepG2 Attagene CIS-FACTORIAL Myb reporter transcription; actives raise or lower the signal. The gist of the method:
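HepG2 cells were transiently transfected with cis-regulated multiple reporter transcription units reflecting endogenous Myb activity, then exposed to compound for 24 hours. Reporter mRNA was measured by RT-PCR with capillary electrophoresis; bidirectional fitting versus DMSO baseline.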

Experiment [7] concerns the target Nuclear respiratory factor 1 (Homo sapiens) (UniProt Q16656). The experiment is described as follows: ATG_NRF1_CIS: Attagene CIS-FACTORIAL HepG2 Assay for human Nuclear Respiratory Factor 1 (NRF1) Orphan Gene (AID 2282987; active means hit-call score of the fitted dose curve at least 0.9, where 1 is the maximum; inactive means score below 0.9). The note with it: HepG2 NRF1 cis-element reporter, Attagene multiplex; actives raise or lower the signal. The procedure, abridged: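 HepG2 cells transiently transfected with multiple reporter transcription units under cis-regulatory promoter control, so endogenous transcription-factor activity is read. After 24 h compound exposure, reporter mRNA quantified by RT-PCR, fluorescent labelling, HpaI digestion and capillary electrophoresis; bidirectional fitting versus DMSO.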

A short description of experiment [8]: ATG_NFI_CIS: Attagene CIS-FACTORIAL HepG2 Assay for human Nuclear Factor I (NFI) (AID 2282989; active means hit-call score of the fitted dose curve at least 0.9, where 1 is the maximum; inactive means score below 0.9). The note with it: HepG2 cis-regulatory reporter, NFI response element transcription; actives raise or lower the signal. The gist of the method: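 After transient transfection of HepG2 with cis-promoter reporter constructs and 24 h dosing, RNA is reverse-transcribed, amplified, 6-FAM end-labelled and HpaI-digested before capillary analysis. Bidirectional curve fitting against DMSO.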

In experiment [9] the target is Oxysterols receptor LXR-alpha (Homo sapiens) (UniProt Q13133). Briefly: ATG_LXRa_TRANS: Attagene TRANS-FACTORIAL HepG2 Assay for human Liver X Receptor alpha (LXRa) (AID 2282980). The note with it: HepG2 Attagene TRANS reporter, LXRa transactivation. The procedure, abridged: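 Chemical-induced reporter mRNA measured by RT-PCR with fluorescent labelling and capillary electrophoresis after 24 h dosing of transiently transfected HepG2 cells expressing exogenous NR-Gal4 chimeras; increases scored against DMSO baseline.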
Oxysterols receptor LXR-alpha (Homo sapiens), sequence (Q13133 whole entry, looked up, the tested form may be a part): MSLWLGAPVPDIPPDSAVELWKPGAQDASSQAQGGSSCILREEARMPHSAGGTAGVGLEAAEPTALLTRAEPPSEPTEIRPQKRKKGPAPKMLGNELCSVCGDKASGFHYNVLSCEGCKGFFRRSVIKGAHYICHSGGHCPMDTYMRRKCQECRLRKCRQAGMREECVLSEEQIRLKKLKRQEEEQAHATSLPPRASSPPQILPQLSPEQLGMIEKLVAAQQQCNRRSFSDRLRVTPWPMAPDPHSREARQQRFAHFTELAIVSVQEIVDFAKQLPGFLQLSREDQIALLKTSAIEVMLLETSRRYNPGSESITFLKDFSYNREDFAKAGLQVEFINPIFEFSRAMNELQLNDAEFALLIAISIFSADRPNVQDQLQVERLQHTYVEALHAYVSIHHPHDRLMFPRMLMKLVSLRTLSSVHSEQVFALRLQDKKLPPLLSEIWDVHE

Nuclear respiratory factor 1 (Homo sapiens), sequence (Q16656 whole entry, looked up): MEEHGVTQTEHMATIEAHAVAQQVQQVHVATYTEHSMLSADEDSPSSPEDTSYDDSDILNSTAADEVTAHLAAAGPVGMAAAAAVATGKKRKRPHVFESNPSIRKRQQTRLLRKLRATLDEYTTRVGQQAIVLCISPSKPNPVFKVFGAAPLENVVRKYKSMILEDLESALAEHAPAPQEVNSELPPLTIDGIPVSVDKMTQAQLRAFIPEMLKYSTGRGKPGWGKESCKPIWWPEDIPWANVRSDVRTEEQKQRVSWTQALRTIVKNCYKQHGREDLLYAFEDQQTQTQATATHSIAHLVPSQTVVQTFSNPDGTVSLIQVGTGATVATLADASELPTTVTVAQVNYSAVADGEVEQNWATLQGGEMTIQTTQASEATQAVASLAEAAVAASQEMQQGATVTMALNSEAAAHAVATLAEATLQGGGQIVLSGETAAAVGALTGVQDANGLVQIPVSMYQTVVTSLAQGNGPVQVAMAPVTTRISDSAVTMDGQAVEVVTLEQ
Nuclear receptor subfamily 4 group A member 2 (Homo sapiens), sequence (P43354 whole entry, looked up, the tested form may be a part): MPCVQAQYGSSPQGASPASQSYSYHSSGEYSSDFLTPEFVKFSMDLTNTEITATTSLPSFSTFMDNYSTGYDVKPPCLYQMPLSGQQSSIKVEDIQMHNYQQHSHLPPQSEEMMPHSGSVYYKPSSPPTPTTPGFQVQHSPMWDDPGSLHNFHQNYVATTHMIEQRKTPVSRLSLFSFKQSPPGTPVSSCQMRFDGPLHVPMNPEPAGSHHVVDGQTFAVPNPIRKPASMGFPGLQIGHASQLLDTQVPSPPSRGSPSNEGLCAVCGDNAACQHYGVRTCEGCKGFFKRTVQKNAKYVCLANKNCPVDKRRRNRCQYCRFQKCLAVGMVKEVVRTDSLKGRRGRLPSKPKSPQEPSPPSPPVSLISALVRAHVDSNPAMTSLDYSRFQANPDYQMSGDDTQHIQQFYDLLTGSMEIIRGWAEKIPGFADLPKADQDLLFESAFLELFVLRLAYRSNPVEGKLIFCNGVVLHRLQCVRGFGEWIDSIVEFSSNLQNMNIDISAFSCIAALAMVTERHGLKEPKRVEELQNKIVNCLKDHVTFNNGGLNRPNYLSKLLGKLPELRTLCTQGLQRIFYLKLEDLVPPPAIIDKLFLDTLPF
Oxysterols receptor LXR-beta (Homo sapiens), sequence (P55055 whole entry, looked up, the tested form may be a part): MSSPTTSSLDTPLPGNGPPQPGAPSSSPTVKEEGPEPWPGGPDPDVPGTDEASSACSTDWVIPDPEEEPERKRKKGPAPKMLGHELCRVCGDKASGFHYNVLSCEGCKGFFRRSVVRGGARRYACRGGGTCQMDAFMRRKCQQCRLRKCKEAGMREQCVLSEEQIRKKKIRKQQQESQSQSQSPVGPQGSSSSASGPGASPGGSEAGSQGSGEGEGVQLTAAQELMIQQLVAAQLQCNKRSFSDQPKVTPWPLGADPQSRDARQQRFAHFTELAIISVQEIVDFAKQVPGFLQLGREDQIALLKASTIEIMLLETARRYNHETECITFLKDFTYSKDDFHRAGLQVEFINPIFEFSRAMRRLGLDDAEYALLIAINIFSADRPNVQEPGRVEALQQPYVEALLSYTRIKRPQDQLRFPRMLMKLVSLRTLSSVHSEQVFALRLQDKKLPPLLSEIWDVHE
Hepatocyte nuclear factor 4-alpha (Homo sapiens), sequence (P41235 whole entry, looked up, the tested form may be a part): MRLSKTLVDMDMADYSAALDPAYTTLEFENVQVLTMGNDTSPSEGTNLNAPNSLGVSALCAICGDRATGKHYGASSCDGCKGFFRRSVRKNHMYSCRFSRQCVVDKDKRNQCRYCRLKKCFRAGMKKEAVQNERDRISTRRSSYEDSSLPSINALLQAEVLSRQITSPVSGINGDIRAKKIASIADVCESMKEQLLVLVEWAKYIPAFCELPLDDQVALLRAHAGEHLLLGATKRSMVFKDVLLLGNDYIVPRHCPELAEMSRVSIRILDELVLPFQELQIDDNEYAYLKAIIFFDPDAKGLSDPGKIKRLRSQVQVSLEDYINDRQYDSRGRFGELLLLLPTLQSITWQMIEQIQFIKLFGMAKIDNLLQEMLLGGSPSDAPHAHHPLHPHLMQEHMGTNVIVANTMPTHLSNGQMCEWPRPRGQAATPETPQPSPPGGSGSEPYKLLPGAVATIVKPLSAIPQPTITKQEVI
Transcriptional activator Myb (Homo sapiens), sequence (P10242 whole entry, looked up): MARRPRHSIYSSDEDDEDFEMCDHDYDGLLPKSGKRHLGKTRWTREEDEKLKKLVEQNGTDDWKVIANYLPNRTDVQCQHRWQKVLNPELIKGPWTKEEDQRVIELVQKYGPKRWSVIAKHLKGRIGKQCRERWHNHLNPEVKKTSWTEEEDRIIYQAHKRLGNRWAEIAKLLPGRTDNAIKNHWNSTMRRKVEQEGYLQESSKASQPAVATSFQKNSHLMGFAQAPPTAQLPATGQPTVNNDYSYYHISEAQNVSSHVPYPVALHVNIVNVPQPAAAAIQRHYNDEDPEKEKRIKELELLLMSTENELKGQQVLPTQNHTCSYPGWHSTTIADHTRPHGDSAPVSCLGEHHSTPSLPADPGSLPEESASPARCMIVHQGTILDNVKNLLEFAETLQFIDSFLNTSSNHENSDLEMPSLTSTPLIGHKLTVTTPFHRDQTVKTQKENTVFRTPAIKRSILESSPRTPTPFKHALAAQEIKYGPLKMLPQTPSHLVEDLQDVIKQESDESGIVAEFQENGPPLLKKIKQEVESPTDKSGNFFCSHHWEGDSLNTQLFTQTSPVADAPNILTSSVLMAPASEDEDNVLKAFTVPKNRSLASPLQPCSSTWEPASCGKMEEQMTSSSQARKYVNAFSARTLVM

In the case of `C=CCOC(Cn1ccnc1)c1ccc(Cl)cc1Cl` (stereo not drawn), the compound was classed as inactive in [1], in experiment [2], in experiment [3], in experiment [4], in experiment [5] and in experiment [6]. The outcome in experiment [7] and in experiment [8] was inactive.

For the compound `CCCCOCCOCCOCc1cc2c(cc1CCC)OCO2`, the result in experiment [2], in experiment [3], in experiment [4], in experiment [5], in experiment [6] and in experiment [7] was inactive. Besides, the outcome in experiment [8] was inactive.

Regarding `CCOC(=O)C(C)Oc1ccc(Oc2cnc3cc(Cl)ccc3n2)cc1` (stereo not drawn), the compound was classed as inactive in [9], in experiment [1], in experiment [5], in [6], in experiment [7] and in experiment [8].

Consider `CCN(Cc1c(F)cccc1Cl)c1c([N+](=O)[O-])cc(C(F)(F)F)cc1[N+](=O)[O-]`, for which the result in experiment [1], in experiment [2], in experiment [4], in [5], in [6] and in experiment [7] was inactive. The compound was classed as inactive in experiment [8].

Take `C[C@]12C[C@H](O)[C@H]3[C@@H](CCC4=CC(=O)CC[C@@]43C)[C@@H]1CC[C@@H]2C(=O)CO`: the result in [9], in experiment [1], in experiment [3], in experiment [4], in experiment [5] and in experiment [6] was inactive. Also, the compound was called inactive in experiment [7] and in [8].

Consider `CCOC(=O)[C@H](C)Oc1ccc(Oc2nc3ccc(Cl)cc3o2)cc1`, for which the result in [9], in [2], in experiment [6], in [7] and in [8] was inactive. Besides, the concentration at half-maximal activity (AC50) in experiment [1] is 50 µM (active).

`C#CCOC(=O)[C@@H](C)Oc1ccc(Oc2ncc(Cl)cc2F)cc1`: the outcome in [9], in experiment [3], in experiment [6], in experiment [7] and in experiment [8] was inactive. Moreover, in experiment [1], the AC50 was 1.16 µM (active).

As for `CCOC(=O)COc1cc(-n2ncc(C(F)(F)F)c(C)c2=O)c(F)cc1Cl`, the result in [9], in experiment [1], in experiment [3], in experiment [6], in experiment [7] and in [8] was inactive.

With `COc1c(Cl)ccc(Cl)c1C(=O)O`, the compound was classed as inactive in experiment [9], in experiment [1], in experiment [6], in experiment [7] and in [8]. In addition, the AC50 in experiment [5] is 59.2 µM (active).

As for `CCOC(=O)C(C)Oc1ccc(Oc2nc3ccc(Cl)cc3o2)cc1` (stereo not drawn), the result in [9], in experiment [1], in experiment [2], in experiment [5], in experiment [6] and in [7] was inactive. The compound was called inactive in experiment [8].

In the case of `CC(=O)[C@H]1CC[C@H]2[C@@H]3CCC4=CC(=O)CC[C@]4(C)[C@H]3CC[C@]12C`, the compound was called inactive in [9], in [1], in [3], in [4], in [5] and in experiment [6]. Further, the outcome in experiment [7] and in [8] was inactive. In addition, in experiment [4], the AC50 was 125 µM (active).

As to `O=C(Nc1ccc([N+](=O)[O-])cc1Cl)c1cc(Cl)ccc1O`, the compound was classed as inactive in experiment [9], in [1], in experiment [2], in experiment [6], in experiment [7] and in experiment [8].

For `O=C(c1ccccc1)C1CCCCC1`, the compound was called inactive in [9], in experiment [1], in experiment [3], in experiment [4], in [5] and in [6]. Further, the result in experiment [7] and in [8] was inactive.

As for `COC(=O)c1ccccc1C(=O)O`, the compound was classed as inactive in [9], in experiment [1], in experiment [3], in experiment [5], in [6] and in experiment [7]. Also, the compound was called inactive in [8].

Take `C#C[C@]1(O)CC[C@H]2[C@@H]3CCC4=CC(=O)CC[C@@H]4[C@H]3CC[C@@]21CC`: the compound was called inactive in experiment [9], in experiment [1], in [3], in experiment [4], in experiment [5] and in experiment [6]. Also, the result in experiment [7] and in [8] was inactive.

Regarding `CCSC(=O)N(CC(C)C)CC(C)C`, the compound was classed as inactive in experiment [1], in experiment [3], in experiment [4], in experiment [5], in experiment [6] and in experiment [7]. In addition, in [8], the outcome was inactive.

As for `CCCOC(=O)NCCCN(C)C`, the compound was classed as inactive in experiment [9], in experiment [1], in experiment [5], in experiment [6], in experiment [7] and in [8].
